Common to all, as to assay: DAPPL (digital affinity profiling via proximity ligation, sequencing); 10 mM Tris-HCl pH 7.5, 50 mM NaCl, 1 mM DTT, 4% glycerol, room temperature, 30 min; GST-TFs on glutathione beads, 16-mer random dsDNA library, 0.1% formaldehyde crosslink after washing; high values mean tight binding
Conditions in all cases: protein: recombinant; tags: N-terminal GST; dsDNA, one strand shown

Assay [1] has as its target T1, ELF3 (Homo sapiens, UniProt P78545 1-371).
T1 sequence: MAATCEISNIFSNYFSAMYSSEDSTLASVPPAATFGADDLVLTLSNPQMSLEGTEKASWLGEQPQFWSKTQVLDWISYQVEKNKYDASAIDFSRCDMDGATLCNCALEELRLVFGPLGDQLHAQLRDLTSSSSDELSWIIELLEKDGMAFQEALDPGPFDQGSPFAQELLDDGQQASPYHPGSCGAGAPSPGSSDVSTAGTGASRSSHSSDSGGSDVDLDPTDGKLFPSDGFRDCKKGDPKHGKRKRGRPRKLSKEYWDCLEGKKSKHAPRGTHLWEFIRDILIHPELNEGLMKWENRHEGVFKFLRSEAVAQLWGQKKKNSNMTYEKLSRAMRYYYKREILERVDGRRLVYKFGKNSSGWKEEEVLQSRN
The method in brief: (§1)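 Human transcription factors carrying a GST fusion were produced in yeast, bound to glutathione beads, tagged with DNA barcodes and pooled together with a tag-only sample. Each pool was held with 200 nmole of a random double-stranded 16-mer DNA library in Tris/NaCl/DTT/glycerol buffer for 30 min at room temperature, then washed, crosslinked in 0.1% formaldehyde, proximity-ligated with BsaI/T4 ligase (1 h, 37 °C), PCR-amplified and sequenced on an Illumina NextSeq500. Binding signal is the read frequency of each hexamer for a given factor divided by its frequency in the tag-only sample.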

Assay [2] deals with T2, ERF (Homo sapiens, UniProt P50548 1-548).
T2 sequence: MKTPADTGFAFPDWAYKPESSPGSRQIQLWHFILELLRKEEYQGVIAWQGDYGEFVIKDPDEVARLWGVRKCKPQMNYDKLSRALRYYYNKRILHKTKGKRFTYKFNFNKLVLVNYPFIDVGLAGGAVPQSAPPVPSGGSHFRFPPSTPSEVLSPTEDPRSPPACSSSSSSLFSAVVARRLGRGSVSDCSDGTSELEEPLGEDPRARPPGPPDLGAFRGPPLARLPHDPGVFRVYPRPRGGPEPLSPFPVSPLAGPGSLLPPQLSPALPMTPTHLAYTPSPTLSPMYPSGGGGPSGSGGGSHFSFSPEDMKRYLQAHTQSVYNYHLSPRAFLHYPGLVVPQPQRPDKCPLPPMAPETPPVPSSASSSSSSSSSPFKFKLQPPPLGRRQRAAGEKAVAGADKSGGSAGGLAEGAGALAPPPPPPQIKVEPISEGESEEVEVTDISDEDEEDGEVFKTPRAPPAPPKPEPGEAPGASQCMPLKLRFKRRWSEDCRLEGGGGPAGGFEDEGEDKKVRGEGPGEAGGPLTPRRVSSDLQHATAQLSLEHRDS
The method in brief: as §1

Assay [3] addresses T3, ELK3 (Homo sapiens, UniProt P41970 1-407).
T3 sequence: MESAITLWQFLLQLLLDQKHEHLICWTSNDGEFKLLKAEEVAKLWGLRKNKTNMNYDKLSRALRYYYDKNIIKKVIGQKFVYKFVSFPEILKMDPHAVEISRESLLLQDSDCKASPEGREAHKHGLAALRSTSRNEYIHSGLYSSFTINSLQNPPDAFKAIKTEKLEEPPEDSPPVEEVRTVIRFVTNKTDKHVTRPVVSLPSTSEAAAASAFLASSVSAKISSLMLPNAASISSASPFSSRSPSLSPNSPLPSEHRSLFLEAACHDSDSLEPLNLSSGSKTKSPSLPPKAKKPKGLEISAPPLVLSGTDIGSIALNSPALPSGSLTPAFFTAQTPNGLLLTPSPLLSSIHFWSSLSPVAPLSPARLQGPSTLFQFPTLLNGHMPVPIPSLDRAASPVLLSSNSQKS
The method in brief: as §1

Assay [4] has as its target T4, ETV2 (Homo sapiens, UniProt O00321 1-342).
T4 sequence: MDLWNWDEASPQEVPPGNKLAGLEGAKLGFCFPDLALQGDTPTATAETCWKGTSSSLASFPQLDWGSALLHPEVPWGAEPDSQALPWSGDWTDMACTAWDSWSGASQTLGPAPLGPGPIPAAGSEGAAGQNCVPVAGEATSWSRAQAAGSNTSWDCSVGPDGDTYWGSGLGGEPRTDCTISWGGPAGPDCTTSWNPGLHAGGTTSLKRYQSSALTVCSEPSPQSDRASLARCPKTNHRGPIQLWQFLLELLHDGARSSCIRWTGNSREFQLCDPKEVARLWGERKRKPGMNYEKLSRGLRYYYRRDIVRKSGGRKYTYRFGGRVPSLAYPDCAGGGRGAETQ
The method in brief:
as §1

The target in assay [5] is T5, GABPA (Homo sapiens, UniProt Q06546 1-454).
T5 sequence: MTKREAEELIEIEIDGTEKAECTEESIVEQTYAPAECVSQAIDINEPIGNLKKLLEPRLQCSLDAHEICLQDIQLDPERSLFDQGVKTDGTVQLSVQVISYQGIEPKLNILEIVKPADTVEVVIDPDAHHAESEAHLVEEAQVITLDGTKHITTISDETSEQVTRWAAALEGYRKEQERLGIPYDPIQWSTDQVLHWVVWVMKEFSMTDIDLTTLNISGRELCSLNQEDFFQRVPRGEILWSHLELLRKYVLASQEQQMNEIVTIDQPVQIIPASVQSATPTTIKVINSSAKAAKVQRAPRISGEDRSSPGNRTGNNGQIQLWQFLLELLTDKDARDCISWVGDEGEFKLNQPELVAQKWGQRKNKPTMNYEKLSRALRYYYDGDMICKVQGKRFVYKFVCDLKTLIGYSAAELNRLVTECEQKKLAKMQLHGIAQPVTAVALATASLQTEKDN
In a few lines:
as §1

In assay [6] the target is T6, ETV7 (Homo sapiens, UniProt Q9Y603 1-341).
T6 sequence: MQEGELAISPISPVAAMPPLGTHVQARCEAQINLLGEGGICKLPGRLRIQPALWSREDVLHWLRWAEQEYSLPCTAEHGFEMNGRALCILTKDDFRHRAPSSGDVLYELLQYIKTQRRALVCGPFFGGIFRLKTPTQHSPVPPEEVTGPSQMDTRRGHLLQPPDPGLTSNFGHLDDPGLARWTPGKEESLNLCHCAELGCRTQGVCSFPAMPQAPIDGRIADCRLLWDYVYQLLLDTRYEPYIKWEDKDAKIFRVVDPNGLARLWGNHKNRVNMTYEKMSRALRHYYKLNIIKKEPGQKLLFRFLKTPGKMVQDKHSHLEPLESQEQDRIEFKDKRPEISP
The method in brief: as §1

Assay [7] has as its target T7, EHF (Homo sapiens, UniProt Q9NZC4 1-300).
T7 sequence: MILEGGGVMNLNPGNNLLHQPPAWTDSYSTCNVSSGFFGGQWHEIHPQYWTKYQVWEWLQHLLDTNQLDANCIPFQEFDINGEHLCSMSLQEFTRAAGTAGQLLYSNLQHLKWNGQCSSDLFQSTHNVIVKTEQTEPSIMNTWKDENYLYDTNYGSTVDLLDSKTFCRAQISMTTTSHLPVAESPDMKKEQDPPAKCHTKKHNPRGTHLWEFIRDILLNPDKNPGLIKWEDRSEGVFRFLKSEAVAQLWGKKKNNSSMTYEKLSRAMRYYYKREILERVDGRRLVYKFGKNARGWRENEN
The method in brief:
as §1

Assay [8] has as its target T8, SPDEF (Homo sapiens, UniProt O95238 1-335).
T8 sequence: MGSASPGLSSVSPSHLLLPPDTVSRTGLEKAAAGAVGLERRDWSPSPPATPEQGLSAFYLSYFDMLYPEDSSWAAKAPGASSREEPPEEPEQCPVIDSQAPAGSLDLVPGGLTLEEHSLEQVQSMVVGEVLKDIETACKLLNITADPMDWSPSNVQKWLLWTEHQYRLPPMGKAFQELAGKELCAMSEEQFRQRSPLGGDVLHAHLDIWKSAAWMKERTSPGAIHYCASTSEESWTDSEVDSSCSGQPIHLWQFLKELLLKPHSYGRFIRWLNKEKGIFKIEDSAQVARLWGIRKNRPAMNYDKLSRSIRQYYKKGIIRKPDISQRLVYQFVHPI
In a few lines: as §1

In assay [9] the target is SPI1 (Homo sapiens, UniProt P17947 1-270). In a few lines: as §1
Assay [10] has as its target ETV1 (Homo sapiens, UniProt P50549 1-477). In a few lines: as §1
For assay [11], the target named is CRX (Homo sapiens, UniProt O43186 1-299). In a few lines:
as §1

The target in assay [12] is SPIB (Homo sapiens, UniProt Q01892 1-262). In a few lines:
as §1

Assay [13] concerns the target T9, ETV3 (Homo sapiens, UniProt P41162-2 1-143).
T9 sequence: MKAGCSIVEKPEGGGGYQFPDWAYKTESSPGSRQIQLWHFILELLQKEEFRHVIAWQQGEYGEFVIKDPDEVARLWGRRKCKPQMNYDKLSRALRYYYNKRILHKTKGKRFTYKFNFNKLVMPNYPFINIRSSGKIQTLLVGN
The method in brief:
as §1

For assay [14], the target named is ETV6 (Homo sapiens, UniProt P41212 1-452). The method in brief: as §1
Sequence of ETV6 (P41212 whole entry): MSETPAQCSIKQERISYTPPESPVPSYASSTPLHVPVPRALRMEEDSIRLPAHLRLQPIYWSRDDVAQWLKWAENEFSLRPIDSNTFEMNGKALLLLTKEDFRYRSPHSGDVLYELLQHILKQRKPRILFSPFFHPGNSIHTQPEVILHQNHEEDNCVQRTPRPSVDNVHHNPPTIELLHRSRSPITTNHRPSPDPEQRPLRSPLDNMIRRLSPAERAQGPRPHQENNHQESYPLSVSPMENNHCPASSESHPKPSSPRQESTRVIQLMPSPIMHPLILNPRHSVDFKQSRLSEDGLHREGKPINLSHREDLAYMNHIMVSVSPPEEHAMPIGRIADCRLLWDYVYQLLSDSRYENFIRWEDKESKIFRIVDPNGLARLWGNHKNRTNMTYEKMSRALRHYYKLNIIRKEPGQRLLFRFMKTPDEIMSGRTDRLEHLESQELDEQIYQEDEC

Sequence of CRX (O43186 whole entry): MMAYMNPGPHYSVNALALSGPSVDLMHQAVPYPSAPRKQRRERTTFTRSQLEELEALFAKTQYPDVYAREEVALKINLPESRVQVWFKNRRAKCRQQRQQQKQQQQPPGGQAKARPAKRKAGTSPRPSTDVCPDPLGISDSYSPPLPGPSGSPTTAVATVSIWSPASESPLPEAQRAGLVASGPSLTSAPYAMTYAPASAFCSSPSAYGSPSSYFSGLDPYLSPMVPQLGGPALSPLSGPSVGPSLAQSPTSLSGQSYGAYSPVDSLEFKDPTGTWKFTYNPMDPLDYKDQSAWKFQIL
Sequence of SPIB (Q01892 whole entry): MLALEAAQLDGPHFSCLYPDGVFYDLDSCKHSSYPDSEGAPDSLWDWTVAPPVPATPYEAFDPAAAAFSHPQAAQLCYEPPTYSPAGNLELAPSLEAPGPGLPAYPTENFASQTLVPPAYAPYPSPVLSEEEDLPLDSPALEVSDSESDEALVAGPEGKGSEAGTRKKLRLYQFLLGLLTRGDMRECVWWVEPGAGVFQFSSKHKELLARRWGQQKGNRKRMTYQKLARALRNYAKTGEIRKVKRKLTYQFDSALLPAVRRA
Sequence of ETV1 (P50549 whole entry): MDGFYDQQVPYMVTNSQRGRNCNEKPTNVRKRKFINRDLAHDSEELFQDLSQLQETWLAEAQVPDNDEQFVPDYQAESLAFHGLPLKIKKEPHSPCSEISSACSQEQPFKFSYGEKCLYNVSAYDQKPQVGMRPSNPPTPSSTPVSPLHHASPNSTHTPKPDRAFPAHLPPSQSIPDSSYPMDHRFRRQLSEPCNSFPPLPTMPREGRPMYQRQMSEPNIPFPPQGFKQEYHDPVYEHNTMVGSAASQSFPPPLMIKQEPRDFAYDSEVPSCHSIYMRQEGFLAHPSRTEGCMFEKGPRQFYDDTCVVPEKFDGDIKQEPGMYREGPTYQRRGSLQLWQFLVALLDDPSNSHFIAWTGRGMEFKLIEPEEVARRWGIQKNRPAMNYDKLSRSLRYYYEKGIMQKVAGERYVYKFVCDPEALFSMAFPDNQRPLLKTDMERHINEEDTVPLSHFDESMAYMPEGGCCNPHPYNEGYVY

Turning to TCATAG, the binding signal was 1.04 fold enrichment (6-mer frequency, TF over GST control) in assay [1] and 1 fold enrichment (6-mer frequency, TF over GST control) in [2].
For TGGGCG, the binding signal was 1.01 fold enrichment (6-mer frequency, TF over GST control) in assay [3] and 1 fold enrichment (6-mer frequency, TF over GST control) in assay [4].
Take TCGTCG: in assay [4], the binding signal is 1.05 fold enrichment (6-mer frequency, TF over GST control).
As to AGCAAG, the binding signal in [4] was 1.02 fold enrichment (6-mer frequency, TF over GST control).
Consider TGCGTC, for which the binding signal in assay [5] was 1.01 fold enrichment (6-mer frequency, TF over GST control); in assay [4] it was 1.04 fold enrichment (6-mer frequency, TF over GST control); in [1], 1.03 fold enrichment (6-mer frequency, TF over GST control); in assay [6], 1.04 fold enrichment (6-mer frequency, TF over GST control).
With AAGGTC, the binding signal in [7] was 1.08 fold enrichment (6-mer frequency, TF over GST control); in [4] it was 1.06 fold enrichment (6-mer frequency, TF over GST control).
With GACCGA, the binding signal in assay [4] is 1.04 fold enrichment (6-mer frequency, TF over GST control).
As to CCGTTA, the binding signal is 1.05 fold enrichment (6-mer frequency, TF over GST control) in assay [4]; 1.01 fold enrichment (6-mer frequency, TF over GST control) in assay [1]; 1.04 fold enrichment (6-mer frequency, TF over GST control) in [8].
GTTCAG: the binding signal in assay [4] was 1.01 fold enrichment (6-mer frequency, TF over GST control).
Consider GGCATA, for which the binding signal in [4] was 1.05 fold enrichment (6-mer frequency, TF over GST control).
As to GTAGCC, the binding signal is 1.03 fold enrichment (6-mer frequency, TF over GST control) in [9]; 1.06 fold enrichment (6-mer frequency, TF over GST control) in assay [1]; 1 fold enrichment (6-mer frequency, TF over GST control) in assay [10].
As for GACCCA, in assay [4], the binding signal was 1.09 fold enrichment (6-mer frequency, TF over GST control).
GATAAC: the binding signal in [4] was 1.08 fold enrichment (6-mer frequency, TF over GST control); in [11] it was 1.13 fold enrichment (6-mer frequency, TF over GST control).
As for ACTGGG, the binding signal in assay [4] was 1.03 fold enrichment (6-mer frequency, TF over GST control).
Turning to GTCAAA, the binding signal in assay [1] was 1 fold enrichment (6-mer frequency, TF over GST control); in [10] it was 1 fold enrichment (6-mer frequency, TF over GST control).
As for CGGACC, the binding signal in assay [4] was 1.02 fold enrichment (6-mer frequency, TF over GST control).
In the case of GCGACG, in assay [4], the binding signal is 1.15 fold enrichment (6-mer frequency, TF over GST control).
ACCAAG: the binding signal in assay [1] is 1.14 fold enrichment (6-mer frequency, TF over GST control).
With AGGCCT, the binding signal is 1.08 fold enrichment (6-mer frequency, TF over GST control) in assay [5]; 1.01 fold enrichment (6-mer frequency, TF over GST control) in assay [3]; 1.01 fold enrichment (6-mer frequency, TF over GST control) in assay [4]; 1.07 fold enrichment (6-mer frequency, TF over GST control) in [11]; 1.01 fold enrichment (6-mer frequency, TF over GST control) in assay [6].
On to GCGGCA, for which the binding signal in assay [1] was 1.01 fold enrichment (6-mer frequency, TF over GST control).
Regarding CTAGTG, the binding signal in [1] was 1.01 fold enrichment (6-mer frequency, TF over GST control).
As to ACCCGT, the binding signal in assay [4] was 1 fold enrichment (6-mer frequency, TF over GST control).
Turning to CGGCAC, the binding signal in [5] is 1.03 fold enrichment (6-mer frequency, TF over GST control); in assay [12], 1.03 fold enrichment (6-mer frequency, TF over GST control); in assay [1], 1.1 fold enrichment (6-mer frequency, TF over GST control); in assay [8], 1.02 fold enrichment (6-mer frequency, TF over GST control); in [6] it was 1 fold enrichment (6-mer frequency, TF over GST control); in assay [13], 1.03 fold enrichment (6-mer frequency, TF over GST control). Besides, the binding signal in assay [14] is 1.02 fold enrichment (6-mer frequency, TF over GST control).
Regarding GCAAAG, the binding signal in [4] was 1.12 fold enrichment (6-mer frequency, TF over GST control).
For the sequence GAAAGC, the binding signal in assay [1] is 1.06 fold enrichment (6-mer frequency, TF over GST control).
Still for that read-out and setting: as for GACCCC, the figure is 1.04 fold enrichment (6-mer frequency, TF over GST control).
Turning to TGAAGG, the binding signal is 1 fold enrichment (6-mer frequency, TF over GST control) in assay [12] and 1 fold enrichment (6-mer frequency, TF over GST control) in assay [4].
Regarding GATCAG, in assay [11], the binding signal is 1.08 fold enrichment (6-mer frequency, TF over GST control).
Consider ATCAGG, for which the binding signal in [11] is 1.04 fold enrichment (6-mer frequency, TF over GST control).
Regarding TAGAGG, the binding signal in assay [11] is 1.02 fold enrichment (6-mer frequency, TF over GST control).

Source of the values: article PMC7862700, “An all-to-all approach to the identification of sequence-specific readers for epigenetic DNA modifications on cytosine”.
